Compound activity from PubChem BioAssay.
PRMT1 FP inh: PRMT1 methyltransferase inhibitors, primary screen, biochemical, fluorescence polarization; Protein arginine N-methyltransferase 1 (Homo sapiens), Q99873; recombinant PRMT1, activity-based probe fluorescence polarization; inhibition, % at 2.79 µM; 370,000 tested, 1.3% active; AID 652257, 2013;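 active = inhibition above about 21% made by adding two undisclosed values, limit read from the data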
NOD2-RIPK2 inh: NOD2-RIPK2 binding disruptors in cells, primary screen, fluorescence, CHO cells, BLA complementation | CCF4 ratio | 360,000 tested, 0.38% active | AID 624267, 2012 | Receptor-interacting serine/threonine-protein kinase 2 (Homo sapiens), O43353 | inhibition, % at 4.98 µM; in the data active = inhibition above about 21%;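 note: 0% = vehicle only and 100% = reference blocker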
ABHD5-PLIN5 inh: ABHD5-PLIN5 interaction inhibitors, primary screen, cell lysate, split luciferase complementation, luminescence; Perilipin-5 (Homo sapiens) + 1-acylglycerol-3-phosphate O-acyltransferase ABHD5 (Homo …; Split G. princeps luciferase complementation, 4 h; inhibition, % at 4 µM; 360,000 tested, 0.78% active; AID 602281, 2012;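 active = inhibition above the mean inhibition across every tested compound plus 3 SD, cut at about 22% in these data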;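 note: 0% = DMSO only wells and the 100% control is not disclosed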
TLR4 MyD88 comp: inhibitors of TLR4-MyD88 association in cells, primary screen, cell-based, HeLa CL3-4, BLA complementation, FRET ratio; Toll-like receptor 4 (Homo sapiens) + Myeloid differentiation primary response protein …; HeLa CL3-4 TLR4/MyD88 BLA complementation; inhibition, % at 8.4 µM; 200,000 tested, 0.18% active; AID 861, 2007; in the data active = inhibition above about 25%;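 note: 0% = vehicle and 100% = reference inhibitor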
TLR9-MyD88 inh: inhibitors of TLR9-MyD88 association in cells, primary screen, cell-based, CHO, BLA complementation, fluorescence; CCF4 FRET ratio; inhibition, % at 4.98 µM; 340,000 tested, 0.21% active; Toll-like receptor 9 (Homo sapiens) + Myeloid differentiation primary response protein …; AID 504734, 2011;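 active = inhibition above the mean over all tested compounds plus 3 SD, cut at about 21% in these data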;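 note: 0% = DMSO only wells and 100% = clavulanate BLA inhibitor control wells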
Exocytosis inh: LAMP-1 surface exposure blockers, TALL-104 cells – cell-based, flow cytometry, MLPCN library, primary screen. inhibition, % at 10 µM. 360,000 tested, 0.66% active. TALL-104 LAMP-1 surface exposure; cells stimulated with thapsigargin and PMA;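 active = inhibition above about 55%, limit read from the data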
An asterisk follows results filed as active; x = not tested or not shown. Shown are actives, neighbours in structure and some others; about 2.6% of the full set was active somewhere.

SMILES	PRMT1 FP inh	NOD2-RIPK2 inh	ABHD5-PLIN5 inh	TLR4 MyD88 comp	TLR9-MyD88 inh	Exocytosis inh
NC(=O)c1sc2nc(-c3ccccc3)c3c(c2c1N)CCCC3	25*	4	-8	3	-4	3
C#CCOCCOCCOCCNc1nc(N2CCN(C(=O)CCCCCCCCCCNC(=O)[C@H](CO)n3cc(CCCSC)nn3)CC2)nc(N2CCN(C(=O)CCCCCCCCCCNC(=O)[C@H](CCCN=C(N)N)n3cc(C[C@@H](C)CC)nn3)CC2)n1	x	21*	70*	x	7	-3
CCOC(=O)c1cc(-c2ccco2)nn1-c1ccc(C)cc1	3	-3	3	-5	4	7
COc1cc2c(cc1OC)C(c1ccc(-c3cc(Cl)ccc3Cl)o1)=NCC2	x	-9	6	-2	-8	6
COc1ccc(NC(=O)C(Cl)=C(Cl)Cl)cn1	-1	-3	5	2	6	0
CCOC(=O)c1c(S(=O)(=O)N2CCCC2)c(C)n(C)c1C	22*	-10	9	x	-1	-7
Cc1cc(NC(=O)C(C)SCC(=O)N(C)CC(=O)Nc2ccccc2C(F)(F)F)no1 (configuration not stated)	-1	-2	3	x	-4	6
CCN(CC)c1ccc(/C=C/c2cccc[n+]2C)c(OC)c1	-7	4	3	x	3	-24
CCOC(=O)[C@]12CCCCC/C=C\1N(CCc1ccc(Cl)cc1)C(=O)[C@H]2CC(=O)N1CCCCC1	2	x	x	x	x	x
CCN(CC)S(=O)(=O)c1cccc(C(=O)N/N=C/c2ccc(O)c(O)c2O)c1	27*	6	-13	6	8	4
N#Cc1ccc(Cn2ccc3ccc(-c4ccc5ccn(C(=O)C6CCC6)c5c4)cc32)cc1	1	x	x	x	x	x
O=C(CCc1ccccc1)c1ccc2c(c1)OCCCO2	3	-2	-3	4	-10	-1
CCN1CCN(c2ncnc3scc(-c4ccc(C)c(C)c4)c23)CC1	-5	-7	-1	x	-3	82*
O=[N+]([O-])c1ccc2c(c1)-c1ccccc1C2O (configuration not stated)	36*	1	9	x	4	-3
CC(=O)c1cc(-c2ccccc2)n(CC(=O)NCc2ccc(Cl)cc2)c1C	-2	x	x	x	x	x
COC(=O)C1=C(C)N(C)C(=NCc2ccc(OC)cc2)NC1c1ccc(F)cc1 (configuration not stated)	-1	x	x	x	x	x
CCOC(=O)N1CCC2(CC1)C(C(=O)C13CC4CC(CC(C4)C1)C3)C2(C#N)C#N (configuration not stated)	8	-6	-5	-4	0	71*
COC(=O)[C@]12C[C@H](CC(=O)NCCCN3CCCC3=O)C(=O)N(Cc3ccccc3)C1=C[C@H](C1CCCC1)O[C@@H]2C	1	x	x	x	x	x
CCOc1ccc2nc(S(=O)(=O)NC(=O)C3(C)CCN3C(=O)c3cc(C)n(C)n3)sc2c1 (configuration not stated)	3	-1	1	x	x	22
CSC(SC)=C(C#N)C(=O)c1ccccc1	-1	1	-4	x	-10	56*
CNc1cccnc1C=NNC(N)=S	24*	11	19	x	-6	0
CC(C)Cc1ccc(C(C)/C=C2/CCC(CN3CCCCC3)C2=O)cc1 (configuration not stated)	10	5	23*	x	-1	48
COc1ccc(Cn2c(C)c(CC(=O)Nc3ccc(Oc4cccnc4)c(C)c3)c3ccccc32)cc1	3	x	x	x	x	x
COc1ccc(-c2cn(-c3ccc(C)c(Cl)c3)c(=S)[nH]2)cc1OC	7	-1	-6	x	-11	14
CCC(=O)N1CCc2cc(Br)cc(S(=O)(=O)CC(=O)OC)c21	x	6	-1	0	0	0
Nc1[nH]c(C(=O)c2ccccc2)c(-c2ccccc2[N+](=O)[O-])c1C(=O)NCCc1c[nH]c2ccccc12	4	x	x	x	x	x
CCOC(=O)c1nn(-c2ccccc2C)c(=O)c2c(N)scc12	25*	0	-22	-9	3	-4
COC(=O)[C@]1(CC(C)C)NC=C(C(=O)c2ccccc2)[C@@H]1c1cccc(C(F)(F)F)c1	-2	x	x	x	x	x
